Data taken from the supplement of paper PMC10849652.
Targets with a hit are over-represented here; the source holds about 7,900 in all. About 0.6% of all pairs of compound and target were hits.

compound: c1cn2cc(-c3ccc4cn[nH]c4c3)nc(Nc3ccc(N4CCOCC4)cc3)c2n1 [entospletinib]; test: log2 fold change, soluble protein after heating vs DMSO (PISA); higher = thermal stabilisation; K562 cells, 10 uM, 30 min; active = over 0.2 and 3.5 SD of the protein, either way, in both replicates (recomputed)
Summary of the method: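 K562 cells at 2×10^6 cells/mL were treated with 10 μM compound for 30 min. Aliquots were heated for 3 min across 48°C-58°C, pooled, and extracted in PBS with 0.5% NP-40 at 4°C; soluble protein was the supernatant after 21,000xg for 90 min. Soluble protein was quantified by TMTpro 16plex LC-MS/MS with channel sums equalised, and reported as log2 fold change in thermal stability against DMSO controls, with values from duplicates.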

Sequence of UniProt O00584 (O00584 whole entry, looked up): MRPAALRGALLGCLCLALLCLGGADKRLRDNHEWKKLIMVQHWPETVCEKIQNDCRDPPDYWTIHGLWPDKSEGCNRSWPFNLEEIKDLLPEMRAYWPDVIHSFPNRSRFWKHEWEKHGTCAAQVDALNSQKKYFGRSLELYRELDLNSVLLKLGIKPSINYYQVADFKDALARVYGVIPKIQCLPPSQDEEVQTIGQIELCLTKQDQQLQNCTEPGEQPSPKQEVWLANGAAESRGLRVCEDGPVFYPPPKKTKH
Sequence of UniProt Q9P2N5 (Q9P2N5 whole entry, looked up): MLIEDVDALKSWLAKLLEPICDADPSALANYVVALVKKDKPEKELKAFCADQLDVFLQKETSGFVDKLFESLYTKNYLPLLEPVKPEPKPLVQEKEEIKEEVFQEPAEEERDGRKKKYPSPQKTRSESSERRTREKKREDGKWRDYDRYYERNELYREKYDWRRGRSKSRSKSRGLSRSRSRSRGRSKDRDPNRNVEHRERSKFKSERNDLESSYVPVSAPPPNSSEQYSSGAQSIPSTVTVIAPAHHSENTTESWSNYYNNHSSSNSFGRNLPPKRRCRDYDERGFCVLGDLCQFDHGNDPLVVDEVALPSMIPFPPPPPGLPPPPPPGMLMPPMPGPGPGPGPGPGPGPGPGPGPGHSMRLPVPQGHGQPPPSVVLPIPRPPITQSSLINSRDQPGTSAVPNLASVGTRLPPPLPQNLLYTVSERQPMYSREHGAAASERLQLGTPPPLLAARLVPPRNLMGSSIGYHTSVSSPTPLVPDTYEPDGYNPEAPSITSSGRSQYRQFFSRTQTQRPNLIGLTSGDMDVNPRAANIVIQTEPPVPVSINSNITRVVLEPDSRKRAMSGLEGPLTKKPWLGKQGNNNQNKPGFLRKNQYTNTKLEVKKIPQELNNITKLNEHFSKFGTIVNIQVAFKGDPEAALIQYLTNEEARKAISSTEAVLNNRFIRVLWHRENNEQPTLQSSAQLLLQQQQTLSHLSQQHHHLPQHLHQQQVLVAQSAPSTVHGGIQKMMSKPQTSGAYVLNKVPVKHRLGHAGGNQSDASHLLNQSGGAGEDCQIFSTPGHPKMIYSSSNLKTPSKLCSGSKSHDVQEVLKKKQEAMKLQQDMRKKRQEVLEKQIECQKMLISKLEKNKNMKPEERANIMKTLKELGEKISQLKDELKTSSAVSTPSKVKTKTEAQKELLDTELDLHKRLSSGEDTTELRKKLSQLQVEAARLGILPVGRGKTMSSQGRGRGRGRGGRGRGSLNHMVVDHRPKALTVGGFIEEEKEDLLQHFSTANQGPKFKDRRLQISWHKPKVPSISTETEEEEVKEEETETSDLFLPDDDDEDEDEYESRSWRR
Sequence of UniProt Q15287 (Q15287 whole entry, looked up): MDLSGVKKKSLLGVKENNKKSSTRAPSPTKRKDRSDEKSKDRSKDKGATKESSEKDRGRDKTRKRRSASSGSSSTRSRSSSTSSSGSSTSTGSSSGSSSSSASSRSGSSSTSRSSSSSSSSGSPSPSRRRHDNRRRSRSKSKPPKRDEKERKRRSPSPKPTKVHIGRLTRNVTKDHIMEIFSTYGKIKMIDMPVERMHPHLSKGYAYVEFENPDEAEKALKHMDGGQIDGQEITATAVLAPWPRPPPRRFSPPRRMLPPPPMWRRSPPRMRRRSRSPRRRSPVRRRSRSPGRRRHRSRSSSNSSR
Sequence of UniProt Q8TD22 (Q8TD22 whole entry, looked up): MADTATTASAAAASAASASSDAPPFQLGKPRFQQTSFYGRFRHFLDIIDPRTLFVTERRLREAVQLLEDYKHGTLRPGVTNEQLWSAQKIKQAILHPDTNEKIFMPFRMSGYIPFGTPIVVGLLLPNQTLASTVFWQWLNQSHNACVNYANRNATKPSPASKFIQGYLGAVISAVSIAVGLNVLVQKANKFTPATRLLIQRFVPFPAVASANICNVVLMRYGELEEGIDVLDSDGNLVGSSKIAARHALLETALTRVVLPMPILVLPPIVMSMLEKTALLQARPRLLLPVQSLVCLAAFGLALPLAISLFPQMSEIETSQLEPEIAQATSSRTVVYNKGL
Sequence of UniProt P51812 (P51812 whole entry, looked up): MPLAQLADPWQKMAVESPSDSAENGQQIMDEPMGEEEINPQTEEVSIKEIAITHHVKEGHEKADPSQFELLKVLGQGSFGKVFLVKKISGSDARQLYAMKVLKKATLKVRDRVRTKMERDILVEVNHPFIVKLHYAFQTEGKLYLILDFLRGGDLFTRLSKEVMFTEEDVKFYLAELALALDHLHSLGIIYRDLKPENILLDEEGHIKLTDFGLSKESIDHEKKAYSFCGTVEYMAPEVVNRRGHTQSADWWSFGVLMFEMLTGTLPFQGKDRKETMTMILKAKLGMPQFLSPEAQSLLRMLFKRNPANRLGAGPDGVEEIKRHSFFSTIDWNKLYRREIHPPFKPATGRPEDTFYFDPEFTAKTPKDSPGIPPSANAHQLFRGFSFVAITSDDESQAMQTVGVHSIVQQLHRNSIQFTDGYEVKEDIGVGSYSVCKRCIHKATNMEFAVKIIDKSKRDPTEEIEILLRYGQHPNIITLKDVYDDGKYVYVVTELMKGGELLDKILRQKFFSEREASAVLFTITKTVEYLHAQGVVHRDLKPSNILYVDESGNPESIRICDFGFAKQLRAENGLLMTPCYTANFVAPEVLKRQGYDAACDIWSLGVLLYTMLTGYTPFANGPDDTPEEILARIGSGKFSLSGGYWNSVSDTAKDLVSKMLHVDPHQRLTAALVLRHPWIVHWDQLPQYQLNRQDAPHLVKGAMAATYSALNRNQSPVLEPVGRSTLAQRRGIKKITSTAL
Sequence of UniProt P54136 (P54136 whole entry, looked up): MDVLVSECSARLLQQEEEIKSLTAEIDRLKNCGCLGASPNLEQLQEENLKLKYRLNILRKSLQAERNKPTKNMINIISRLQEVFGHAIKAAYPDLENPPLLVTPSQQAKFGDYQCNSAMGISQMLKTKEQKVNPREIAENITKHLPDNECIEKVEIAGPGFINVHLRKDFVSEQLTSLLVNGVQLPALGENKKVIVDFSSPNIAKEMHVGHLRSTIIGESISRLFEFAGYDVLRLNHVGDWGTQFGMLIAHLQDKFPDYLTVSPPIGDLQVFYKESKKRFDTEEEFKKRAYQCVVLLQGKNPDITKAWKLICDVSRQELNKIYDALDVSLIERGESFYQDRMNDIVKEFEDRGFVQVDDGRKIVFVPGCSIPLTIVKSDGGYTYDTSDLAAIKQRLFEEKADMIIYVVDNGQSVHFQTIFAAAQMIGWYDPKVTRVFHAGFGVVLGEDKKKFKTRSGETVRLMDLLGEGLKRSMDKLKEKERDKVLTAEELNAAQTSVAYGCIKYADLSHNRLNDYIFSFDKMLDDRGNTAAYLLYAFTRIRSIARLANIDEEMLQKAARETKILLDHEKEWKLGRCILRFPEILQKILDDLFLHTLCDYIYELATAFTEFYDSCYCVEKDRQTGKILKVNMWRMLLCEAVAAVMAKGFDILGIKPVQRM
Sequence of UniProt Q96I25 (Q96I25 whole entry, looked up): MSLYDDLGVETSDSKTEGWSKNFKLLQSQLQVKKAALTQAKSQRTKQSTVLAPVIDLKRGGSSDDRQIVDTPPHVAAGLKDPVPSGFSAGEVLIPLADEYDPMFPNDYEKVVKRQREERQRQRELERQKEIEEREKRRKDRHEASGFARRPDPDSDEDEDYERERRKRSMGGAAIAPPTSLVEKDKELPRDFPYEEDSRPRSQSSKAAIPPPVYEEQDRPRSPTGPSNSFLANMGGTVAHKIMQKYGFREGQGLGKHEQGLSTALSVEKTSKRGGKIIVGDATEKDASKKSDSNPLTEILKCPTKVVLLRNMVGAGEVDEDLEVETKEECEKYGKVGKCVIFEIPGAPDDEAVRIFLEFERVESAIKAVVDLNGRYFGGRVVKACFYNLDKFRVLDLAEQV
Sequence of UniProt Q6NT16 (Q6NT16 whole entry, looked up): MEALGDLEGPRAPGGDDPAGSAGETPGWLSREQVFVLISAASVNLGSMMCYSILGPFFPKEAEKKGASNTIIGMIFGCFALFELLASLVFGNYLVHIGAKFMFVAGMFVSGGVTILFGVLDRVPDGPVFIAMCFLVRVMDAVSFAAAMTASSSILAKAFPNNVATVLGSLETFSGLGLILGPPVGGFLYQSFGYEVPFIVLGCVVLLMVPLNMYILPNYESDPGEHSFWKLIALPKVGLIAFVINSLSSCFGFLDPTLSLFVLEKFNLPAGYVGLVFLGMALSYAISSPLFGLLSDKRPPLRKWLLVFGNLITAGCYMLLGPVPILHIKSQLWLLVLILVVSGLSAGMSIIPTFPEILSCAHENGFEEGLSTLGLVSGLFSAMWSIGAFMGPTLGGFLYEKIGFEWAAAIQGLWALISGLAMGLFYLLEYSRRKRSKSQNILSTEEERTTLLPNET
Sequence of UniProt Q9NX18 (Q9NX18 whole entry, looked up): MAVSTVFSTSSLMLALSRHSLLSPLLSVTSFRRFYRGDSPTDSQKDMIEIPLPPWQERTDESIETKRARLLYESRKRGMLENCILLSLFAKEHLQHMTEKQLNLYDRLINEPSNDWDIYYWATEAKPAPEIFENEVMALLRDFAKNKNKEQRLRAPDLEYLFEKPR
Sequence of UniProt O00560 (O00560 whole entry, looked up): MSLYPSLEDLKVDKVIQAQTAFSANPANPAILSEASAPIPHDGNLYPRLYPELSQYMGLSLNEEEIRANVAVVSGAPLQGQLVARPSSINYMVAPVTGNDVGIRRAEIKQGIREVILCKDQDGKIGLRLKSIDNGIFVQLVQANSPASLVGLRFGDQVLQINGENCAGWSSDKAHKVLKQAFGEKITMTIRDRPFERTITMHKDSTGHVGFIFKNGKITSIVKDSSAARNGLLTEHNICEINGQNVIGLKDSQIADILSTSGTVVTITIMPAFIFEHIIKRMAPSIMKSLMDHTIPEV
Sequence of UniProt Q9H6H4 (Q9H6H4 whole entry, looked up): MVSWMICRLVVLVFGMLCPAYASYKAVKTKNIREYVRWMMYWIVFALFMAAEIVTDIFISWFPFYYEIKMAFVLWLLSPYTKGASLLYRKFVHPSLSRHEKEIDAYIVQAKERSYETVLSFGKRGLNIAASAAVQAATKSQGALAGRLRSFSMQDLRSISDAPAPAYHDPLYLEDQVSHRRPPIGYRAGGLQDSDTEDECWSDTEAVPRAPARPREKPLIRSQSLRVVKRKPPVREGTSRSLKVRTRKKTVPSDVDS

log2 fold change, inactive:
RTF2 (UniProt Q9BY42) -0.069, RBM12 (UniProt Q9NTZ6) -0.055, RARS (UniProt P54136) 0.165, RAC1 (UniProt P63000) 0.026, SLC18B1 (UniProt Q6NT16) 0.027, SIDT2 isoform 2 (UniProt Q8NBJ9) -0.003, RBM17 (UniProt Q96I25) -0.007, RNF14 (UniProt Q9UBS8) 0.035, SFXN5 (UniProt Q8TD22) 0.01, SCPEP1 (UniProt Q9HB40) 0.004, RPS6KA3 (UniProt P51812) 0.037, RPRD1B (UniProt Q9NQG5) 0.037, SENP6 (UniProt Q9GZR1) -0.005, RARS2 (UniProt Q5T160) 0, RPS13 (UniProt P62277) 0.148, RANBP2 (UniProt P49792) -0.009, RCOR1 (UniProt Q9UKL0) 0.002, RNASEH2A (UniProt O75792) 0.011, RELA (UniProt Q04206) -0.062, RAVER1 (UniProt E9PAU2) 0.073, RB1CC1 (UniProt Q8TDY2) -0.041, REEP4 (UniProt Q9H6H4) 0.055, RNPS1 (UniProt Q15287) 0.064, RBM27 (UniProt Q9P2N5) 0.054, RPS20 isoform 2 (UniProt P60866) 0.064, RPL38 (UniProt P63173) -0.014, SDCBP isoform 2 (UniProt O00560) -0.2, SCG3 (UniProt Q8WXD2) 0.091, SH3GLB2 (UniProt Q9NR46) 0.034, RPS27A (UniProt P62979) 0.222, SAMSN1 isoform 3 (UniProt Q9NSI8) -0.058, RNASET2 (UniProt O00584) 0.05, RRP36 (UniProt Q96EU6) 0.118, SDHAF2 (UniProt Q9NX18) 0.001, RCOR3 isoform 3 (UniProt Q9P2K3) -0.088, RALY (UniProt Q9UKM9) -0.001, SLC12A9 (UniProt Q9BXP2) -0.021
